aSyn UTR act = Activators via SNCA 5'UTR binding, MLPCN; alpha-synuclein 5'UTR reporter, activators screen; 300,000 compounds, 7.1% hits; activity score, % (tested at 7.5 µM), hits read low; in the data active = activity score below about -60%
* = called active by the depositor. Only a sample is shown.

SMILES	aSyn UTR act
CC(C)(C)c1nnc(NC(=O)c2cccs2)s1	-143.3*
Cc1cnn(-c2cc(N/N=C/c3ccc(F)cc3)ncn2)c1	-85.9*
Cc1cc(C(=O)CNCc2ccco2)c(C)n1-c1ccc(F)cc1	-105.9*
CCn1cc(C(=O)NCc2ccco2)c(=O)c2cc(S(=O)(=O)N3CC(C)CC(C)C3)ccc21 (stereo not given)	81.9
COc1ccc(C(=O)Nc2cccc(-c3nnc(-c4ccco4)o3)c2)cc1	-92.6*
CCOc1ccccc1C(=O)Nc1cccc(-c2ccc(N3CCOCC3)nn2)c1	-127.2*
CC1CCN(c2oc(-c3ccc(F)cc3)nc2C#N)CC1	-67.5*
COc1ccc(-c2nc3n(c2C)CCC3)cc1	-62.8*
COc1ccc(C2=NN(c3nc(-c4ccc(CNC(C)=O)cc4)cs3)C(c3ccco3)C2)cc1 (stereo not given)	-77.8*
COc1ccc(C)c2sc(=NC(=O)c3cccc(N4C(=O)CCC4=O)c3)n(C)c12	-92.9*
Fc1cccc(/C=N/Nc2nccnc2Cl)c1	-105.7*
CCOC(=O)c1cnc2c(ccc3ccccc32)c1NCCO	-95.8*
Cc1occc1C(=O)NCCc1ccc(Cl)cc1	-124.6*
Cc1cc(C(=O)Nc2cccc(C(=O)O)c2)oc1C	87.4
S=C(NNc1ccc2ccccc2c1)NC1CCCCC1	-216.5*
O=C(N/N=C/c1ccc([N+](=O)[O-])s1)c1ccncc1	-63.7*
C/C(=N\NC(=O)CCCNc1ccc(C)cc1)c1ccccn1	78.3
O=C(NN=C1C2CC3CC(C2)CC1C3)c1cccs1	-86.8*
CCCN(CC(=O)Nc1cc(Cl)ccc1Cl)C(=O)/C=C/c1ccco1	-67.7*
CCOc1cc(C2NN=C(c3ccccc3)S2)ccc1OCc1ccccc1Cl (stereo not given)	-132.2*
CCCCNC(=O)C1CCN(Cc2ccc(OCc3ccccc3)c(OC)c2)CC1	-114.7*
CCCc1nn(C)c(C(=O)Nc2ccccc2)c1Cl	-98.1*
S=C(NN=C(C1CC1)C1CC1)Nc1ccccc1	-63.2*
c1ccc(OCCSc2nnnn2C2CCCCC2)cc1	-121.7*
Cc1nn(-c2ccccc2)c(Cl)c1/C=C/C(=O)c1ccccc1	-106.6*
SMILES	aSyn UTR act
Cc1nnsc1SCCNC(=O)Nc1ccc(Cl)cc1	-97.8*
O=C(NCCSCc1ccco1)Nc1ccc(Cl)cc1	-134.1*
CNc1oc(-c2cccc3ccccc23)nc1C#N	-104.8*
CC1CC2(C)Oc3ccccc3CC2C(C)C1CNCCCN(C)C (stereo not given)	105.5
O=C(Nc1cccc(S(=O)(=O)N2CCCCCC2)c1)c1ccc2ccccc2n1	-89.0*
CC(C)c1ccc(/C=C2\SC(=O)N(CC(=O)NC3C=CS(=O)(=O)C3)C2=O)cc1 (stereo not given)	-69.0*
CC(=O)N1N=C(c2ccc(C)cc2)CC1c1ccc2c(c1)OCO2 (stereo not given)	-132.9*
O=C(Nc1ccccc1C(F)(F)F)c1cc(-c2ccccc2O)on1	-141.2*
Cc1ccc(N2C(=O)[C@@H]3Cc4ccccc4CN3C2=O)cc1	-71.4*
CCCCc1ccc(-c2csc(/C(C#N)=C\c3ccco3)n2)cc1	-106.2*
CCOC(=O)C1=NN(C(=O)c2cccc(Br)c2)C(O)(C(C)(C)C)C1 (stereo not given)	104.7
CCCC(=O)Nc1ccc2oc(-c3ccc(OC)c(Br)c3)nc2c1	-117.5*
O=[N+]([O-])c1cc(Cl)cc(/C=N/Nc2nc3ccccc3s2)c1O	-77.7*
Cc1cccc(NC(=O)c2cccc(NC(=O)Cc3cccs3)c2)c1	-88.1*
CCC(=O)NC(c1ccco1)c1cc(Cl)c2cccnc2c1O (stereo not given)	99.8
O=C(c1ccccc1)c1ccc(Cn2cc(-c3ccccc3)nn2)cc1	-135.2*
CC1(c2ccncc2)Nc2ccccc2-c2nc3ccccc3n21 (stereo not given)	-65.8*
COc1ccccc1C(=O)N/N=C/c1ccc2c(c1)OCO2	-173.4*
Cc1nc(S(=O)(=O)NC2CCCCC2)c(C#N)c(C)c1Cl	-90.6*
Cc1csc(Nc2ccccc2)[n+]1-c1ccccc1	-68.8*
C/C(=N\NC(=O)c1nn(C)c(C)c1Br)c1cccc(NC(=O)c2ccoc2C)c1	-71.3*
CN(C)/N=C/C=C1\CC/C(=C\c2ccc(Br)cc2)C1=O	-84.1*
C(=N\Nc1nc2ccccc2[nH]1)/c1ccc2ncccc2c1	94.6
O=C(CC1SC(N2CCCC2)=NC1=O)Nc1ccc(C(=O)Nc2ncccc2O)cc1 (stereo not given)	-266.3*
O=C(NNC(=S)NC(=O)c1sc2ccccc2c1Cl)c1ccc(Cl)cc1	-67.0*
SMILES	aSyn UTR act
Cc1cc(C)c2cc(CN(CCO)C(=O)Nc3ccc(Cl)cc3)c(=O)[nH]c2c1	53.0
Cc1ccc2sc(-c3ccc(NC(=O)/C=C\C(=O)O)cc3)nc2c1	-95.9*
COc1cc(C(=O)N/N=C(\c2ccccc2)c2ccccn2)cc(OC)c1OC	81.3
CN(C)/C=N/C(=S)Nc1ccc(Cl)cc1Cl	-107.5*
Cc1ccc2nc(-c3ccc(NC(=O)CSCC(=O)O)cc3)sc2c1	-196.8*
COc1ccccc1/C=C/C=N/n1c(-c2ccccn2)n[nH]c1=S	-100.2*
Cc1ccc(F)cc1NC(=O)c1sc2ncn(CC(=O)N3CCN(c4ccccn4)CC3)c(=O)c2c1C	-88.7*
CC(C)(C)c1cc[n+](/C(C(=S)Nc2ccccc2F)=C(/[O-])c2ccc3c(c2)OCCO3)cc1	-73.6*
COC(=O)N1CCc2c(sc(NC(=O)C3=COCCO3)c2C#N)C1	-125.6*
Cc1cccc(-c2cc3nc(-c4ccccc4)cc(=O)n3[nH]2)c1	-103.2*
COc1ccc(O)c(/C=N/Nc2nc3ccccc3[nH]2)c1	-81.2*
COc1cccc(C(=O)Nc2cccc(-c3ccc(N4CCOCC4)nn3)c2)c1	-72.2*
O=C(N/N=C/c1ccc2ccccc2c1)c1ccc(COc2ccc3c(c2)CCC3)o1	-72.3*
Cc1ccc(/C(N)=N/OC(=O)COc2ccccc2Cl)cc1	-95.3*
COc1cccc(CNc2ccc(F)c(Cl)c2)c1O	-183.8*
O=C(Nc1ccon1)c1sc2cc(Cl)ccc2c1Cl	-84.3*
Cc1ccc(S(=O)(=O)CCSc2n[nH]c(=O)n2-c2ccc3c(c2)OCCO3)cc1	-72.5*
c1ccc2c(c1)Cc1cc(CN3CCOCC3)ccc1-2	-112.8*
CC(=O)c1ccc(OCc2cc(C(=O)N(C)C3CCOC3)no2)cc1 (stereo not given)	-129.6*
Cc1ccc(C(=O)Nc2nc(C)c(C)s2)o1	-114.2*
Cc1nc2cc(NC(=O)N3CCCCC3)ccc2n1C	-70.9*
CCCCSc1nnc(-c2ccc(OC)cc2)n1C	-132.6*
O=c1sc(N2CCN(c3ccccc3F)CC2)nc2ccsc12	-192.0*
O=c1c2ccccc2nc2c3ccccc3c(NCc3ccco3)nn12	-81.5*
CC(=O)c1ccc(-c2nc3ccccc3n2C)o1	-142.5*
SMILES	aSyn UTR act
O=C(NCC(O)c1ccccc1)c1ccc(Cl)c(S(=O)(=O)N2CCCC2)c1 (stereo not given)	-95.5*
COc1cccc(C2CC(=O)Nc3cc4c(cc32)CCC4)c1 (stereo not given)	84.2
O=C(O)c1cccc(N/N=C/c2cn(-c3ccccc3)nc2-c2cccs2)c1	-68.5*
CCCCc1c(C)[nH]c2nc3ccccc3n2c1=O	-97.4*
CCc1nc2oc3cc(OC)ccc3c(=O)c2c(=O)n1-c1ccccc1	-124.4*
COc1ccc(CNC(=O)CSc2nnc(NC(=O)c3ccccc3F)s2)cc1	-68.6*
CN1CCN(C2=C(Cl)C(=O)N(C3CCCCC3)C2=O)CC1	-84.4*
COc1ccc(NC(=S)NC(=O)c2ccccc2)cn1	-137.8*
Cc1c(CCC(=O)N2CCC(C(=O)O)CC2)c(=O)oc2cc3oc4c(c3cc12)CCCC4	74.1
O=C(Nc1nc2ccsc2c(=O)s1)c1ccc(F)cc1	-158.2*
Cc1nn(C)c(=O)c(N)c1-c1cc(-c2ccc(Cl)c(Cl)c2)n[nH]1	-71.1*
CCN1CCN(C(=S)c2ccc(-c3ccccc3)cc2)CC1	65.8
COc1ccc(C2CC(c3ccc4ccccc4c3OC(C)=O)=NN2C(C)=O)cc1 (stereo not given)	-203.1*
CCn1c(C(=O)NC2CCC(C)CC2)cc2sccc21 (stereo not given)	-87.3*
